Values without a mark were called inactive. Active and inactive are the calls of the source. No rule for the calls is given here.
Potency is read from the fitted curve at half-maximal effect.

The test system of this test is HIV-1 nucleocapsid protein NCp7 (binding to TG oligonucleotide). Put plainly: HIV Nucleocapsid (AID 346).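 Also: potency is for inhibitors that block NC binding and lower polarization.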 Conditions: HIV-1 NC / fluorescein-TGTGTGTG probe, fluorescence polarization. Summed up: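 10 nM TG4xF probe with 100 nM nucleocapsid protein in high-salt Hepes pH 7.5 (250mM NaCl) containing 1uM ZnCl2 and reducing agents. Compound inhibition of binding was read as fluorescein polarization after 1 hr at room temperature.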
`O=S(=O)(c1ccccc1)N1CCC2(CCCN(Cc3cc(C(F)(F)F)cc(C(F)(F)F)c3)C2)CC1`: the Potency was more than 20 µM.

Regarding `CCNc1ncc2nc(CCc3ccccc3)c(=O)n(CCOC)c2n1`, the Potency is more than 20 µM.

As to `O=C(c1ccncc1)N1CCC2(CC1)CCN(c1ccc(-c3ccccc3)cc1)CC2`, the Potency is more than 20 µM.

For `Cc1cnc(CNc2ncncc2-c2ccccc2C#N)cn1`, the Potency was more than 20 µM.

For the compound `Cc1ccccc1-c1cc(N2CCN(C)CC2)ncn1`, the Potency was more than 20 µM.

For `COc1ccc(-c2nc3cnc(OC)nc3n(CCc3ccccc3)c2=O)cc1`, the Potency was more than 20 µM.

As to `COc1ccc(C(=O)N2CCC3(CC2)CCN(c2ncccn2)CC3)cc1`, the Potency is more than 20 µM.

Take `O=C(c1cc(C(F)(F)F)cc(C(F)(F)F)c1)N1CCC2(CC1)CCN(c1ccncc1)CC2`: the Potency is more than 20 µM.

In the case of `O=S(=O)(c1ccccc1)N1CCC2(CCCN(Cc3ccccc3)C2)CC1`, the Potency is more than 20 µM.

As to `COc1ccc2[nH]cc(CCNc3ncncc3-c3ccc(C(=O)N(C)C)cc3)c2c1`, the Potency was more than 20 µM.

As for `COc1cccc(Cn2c(=O)c(-c3cccs3)nc3cnc(OCc4ccccc4)nc32)c1`, the Potency was more than 20 µM.

As for `O=c1c(-c2ccccc2)nc2cnc(Nc3ccccc3)nc2n1C[C@H]1CCCO1`, the Potency is more than 20 µM.

In the case of `COc1ccc(C(=O)N2CCC[C@@]3(CCN(C(=O)Nc4ccccc4)C3)C2)cc1`, the Potency is more than 20 µM.

In the case of `O=C(c1cc(C(F)(F)F)cc(C(F)(F)F)c1)N1CCC2(CC1)CN(c1ccccn1)C2`, the Potency was more than 20 µM.

For the compound `COCCn1c(=O)c(C)nc2cnc(Oc3ccccc3)nc21`, the Potency was more than 20 µM.

Take `c1ccc(C(c2ccccc2)N2CC3(CCNCC3)C2)cc1`: the Potency is more than 20 µM.

Consider `c1ccc2c(N3CCOCC3)nc(-c3ccoc3)nc2c1`, for which the Potency is more than 20 µM.

`CS(=O)(=O)N1CCC[C@@]2(CCN(C(=O)Nc3cccc(C#N)c3)C2)C1`: the Potency was more than 20 µM.

Turning to `COc1ccc(C(=O)N2CCC3(CC2)CN(c2ccncc2)C3)cc1`, the Potency was more than 20 µM.

On to `Cc1noc(C)c1C(=O)N1CCC2(CCCN(Cc3nccs3)C2)CC1`, for which the Potency was more than 20 µM.

`COc1ccc(C(=O)N2CCC[C@@]3(CCN(c4ccccn4)C3)C2)cc1`: the Potency is more than 20 µM.

Regarding `O=C(c1cccc(F)c1)N1CCC2(CCCN(Cc3nccs3)C2)CC1`, the Potency was more than 20 µM.

For `CS(=O)(=O)N1CCC2(CC1)CN(c1ccccn1)C2`, the Potency is more than 20 µM.

Consider `COc1ccc(NC(=O)N2CC[C@@]3(CCCN(C(=O)c4cnccn4)C3)C2)cc1`, for which the Potency is more than 20 µM.

With `COCCn1c(=O)c(CCc2ccccc2)nc2cnc(Oc3ccccc3)nc21`, the Potency is more than 20 µM.

As for `COC(=O)N1CCC2(CCCN(Cc3nccs3)C2)CC1`, the Potency is more than 20 µM.

For `CN1CCN(c2ncnc3ccc(-c4cccnc4)cc23)CC1`, the Potency is more than 20 µM.

For the compound `CN1CCN(c2ncc3nc(-c4cc(F)cc(F)c4)c(=O)n(Cc4cccs4)c3n2)CC1`, the Potency was more than 20 µM.

Regarding `Cc1cnc(CNc2cc(-c3ccc(N(C)C)cc3)ncn2)cn1`, the Potency is more than 20 µM.

Regarding `CN(C)c1ncc2nc(-c3cc(F)cc(F)c3)c(=O)n(C)c2n1`, the Potency is more than 20 µM.

On to `CS(=O)(=O)N1CCC2(CCCN(C(=O)Nc3ccccc3)C2)CC1`, for which the Potency is more than 20 µM.

Take `CCNc1ncc2nc(-c3cccs3)c(=O)n(-c3ccc(OC)cc3)c2n1`: the Potency is 4.09 µM (active).

On to `CS(=O)(=O)Nc1cccc(-c2cncnc2NCc2cccs2)c1`, for which the Potency is more than 20 µM.

With `COc1cccc(-c2ccc3ncnc(NC4CC4)c3c2)c1`, the Potency was more than 20 µM.

For the compound `COc1ccc(-n2c(=O)c(-c3cn(C)c4ccccc34)nc3cnc(N4CCNCC4)nc32)cc1`, the Potency was more than 4 µM.

Take `COc1ccc2[nH]cc(CCNc3ncncc3-c3cccc(C#N)c3)c2c1`: the Potency was more than 20 µM.

`O=c1c(-c2ccc(F)cc2)nc2cncnc2n1C1CC1`: the Potency was more than 20 µM.

As for `Cn1cccc1C(=O)N1CCC2(CCCN(c3ccccn3)C2)CC1`, the Potency was more than 20 µM.

On to `COc1ccc2[nH]cc(CCNc3ncncc3-c3cccc(NS(C)(=O)=O)c3)c2c1`, for which the Potency is more than 20 µM.

For the compound `O=C(c1ccco1)N1CCC2(CCCN(c3ccccn3)C2)CC1`, the Potency is more than 20 µM.

For the origin of these results see PubChem BioAssay (NCATS).
